{
  "source": "PubChem BioAssay AID1159580",
  "about": "(chemical genetic matrix, 2015)",
  "experiment": "chemical genetic growth profiling, strain panel (AID 1159580);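 note: tested at 20 µM; growth read once vehicle control cultures reached saturation at 30 °C; 1 = growth at the plate median or of vehicle wells; lower values mean less growth of the strain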",
  "conditions": "growth OD",
  "key": {"[1]": {"conditions": "S. cerevisiae deletion strains, locus YAL013W, strain DEP1, hits give low values"}, "[2]": {"conditions": "S. cerevisiae deletion strains, locus YBR229C, strain ROT2, hits give low values"}, "[3]": {"conditions": "S. cerevisiae deletion strains, locus YCL061C, strain MRC1, hits give low values"}, "[4]": {"conditions": "S. cerevisiae deletion strains, locus YDL101C, strain DUN1, hits give low values"}, "[5]": {"conditions": "S. cerevisiae deletion strains, locus YDR150W, strain NUM1, hits give low values"}, "[6]": {"conditions": "S. cerevisiae deletion strains, locus YEL061C, strain CIN8, hits give low values"}, "[7]": {"conditions": "S. cerevisiae deletion strains, locus YGR078C, strain PAC10, hits give low values"}, "[8]": {"conditions": "S. cerevisiae deletion strains, locus YHR030C, strain SLT2, hits give low values"}, "[9]": {"conditions": "S. cerevisiae deletion strains, locus YHR087W, strain rtc3, hits give low values"}, "[10]": {"conditions": "S. cerevisiae deletion strains, locus YJL187C, strain SWE1, hits give low values"}, "[11]": {"conditions": "S. cerevisiae deletion strains, locus YJR043C, strain POL32, hits give low values"}, "[12]": {"conditions": "S. cerevisiae deletion strains, locus YJR075W, strain HOC1, hits give low values"}, "[13]": {"conditions": "S. cerevisiae deletion strains, locus YKL190W, strain CNB1, hits give low values"}, "[14]": {"conditions": "S. cerevisiae deletion strains, locus YLR039C, strain RIC1, hits give low values"}, "[15]": {"conditions": "S. cerevisiae deletion strains, locus YLR058C, strain SHM2 (second series), hits give low values"}, "[16]": {"conditions": "S. cerevisiae deletion strains, locus YLR085C, strain ARP6, hits give low values"}, "[17]": {"conditions": "S. cerevisiae deletion strains, locus YLR262C, strain YPT6, hits give low values"}, "[18]": {"conditions": "S. cerevisiae deletion strains, locus YML094W, strain GIM5, hits give low values"}, "[19]": {"conditions": "S. cerevisiae deletion strains, locus YMR219W, strain ESC1, hits give low values"}, "[20]": {"conditions": "S. cerevisiae deletion strains, locus YMR263W, strain SAP30, hits give low values"}, "[21]": {"conditions": "S. cerevisiae deletion strains, locus YMR307W, strain GAS1, hits give low values"}, "[22]": {"conditions": "S. cerevisiae deletion strains, locus YNL153C, strain GIM3, hits give low values"}, "[23]": {"conditions": "S. cerevisiae deletion strains, locus YNL298W, strain CLA4 (second series), hits give low values"}, "[24]": {"conditions": "S. cerevisiae deletion strains, locus YNL322C, strain KRE1, hits give low values"}, "[25]": {"conditions": "S. cerevisiae deletion strains, locus YNR030W, strain Alg12, hits give low values"}, "[26]": {"conditions": "S. cerevisiae deletion strains, locus YPL055C, strain LGE1, hits give low values"}, "[27]": {"conditions": "S. cerevisiae deletion strains, locus YPL241C, strain CIN2, hits give low values"}, "[28]": {"conditions": "S. cerevisiae deletion strains, locus YPR135W, strain CTF4, hits give low values"}, "[29]": {"conditions": "S. cerevisiae strains, strain wild type, hits give low values"}, "[30]": {"conditions": "S. cerevisiae deletion strains, locus YOL006C, strain TOP1, hits give low values"}, "[31]": {"conditions": "S. cerevisiae deletion strains, locus YGR229C, strain SMI1, hits give low values"}},
  "note": "About 2,000 (36%) of roughly 5,500 compounds were called active. Roughly 18% stayed inconclusive and do not appear here. This is one part of the list. Unmarked numbers belong to inactive results. Cut-off read from the data, not from the text of the source: active = normalized growth mostly below about 0.91 (no sharp cut-off); inconclusive = no clear call, values can overlap the other calls; inactive = mostly above about 0.92.",
  "data": [
    {"smiles": "Cc1csc2ccc(Cl)cc12", "values": [
      {"measurement": "normalized growth", "setting": "[1]", "value": 0.994},
      {"measurement": "normalized growth", "setting": "[2]", "value": 0.998},
      {"measurement": "normalized growth", "setting": "[3]", "value": 1.01},
      {"measurement": "normalized growth", "setting": "[4]", "value": 1.02},
      {"measurement": "normalized growth", "setting": "[5]", "value": 0.993},
      {"measurement": "normalized growth", "setting": "[6]", "value": 1.01},
      {"measurement": "normalized growth", "setting": "[7]", "value": 0.998},
      {"measurement": "normalized growth", "setting": "[8]", "value": 1.07},
      {"measurement": "normalized growth", "setting": "[9]", "value": 0.999},
      {"measurement": "normalized growth", "setting": "[10]", "value": 1.02},
      {"measurement": "normalized growth", "setting": "[11]", "value": 1},
      {"measurement": "normalized growth", "setting": "[12]", "value": 0.98},
      {"measurement": "normalized growth", "setting": "[13]", "value": 1.01},
      {"measurement": "normalized growth", "setting": "[14]", "value": 1.07},
      {"measurement": "normalized growth", "setting": "[15]", "value": 1},
      {"measurement": "normalized growth", "setting": "[16]", "value": 1.03},
      {"measurement": "normalized growth", "setting": "[17]", "value": 1.04},
      {"measurement": "normalized growth", "setting": "[18]", "value": 1.01},
      {"measurement": "normalized growth", "setting": "[19]", "value": 1},
      {"measurement": "normalized growth", "setting": "[20]", "value": 1.01},
      {"measurement": "normalized growth", "setting": "[21]", "value": 1.07},
      {"measurement": "normalized growth", "setting": "[22]", "value": 1.02},
      {"measurement": "normalized growth", "setting": "[23]", "value": 1.06},
      {"measurement": "normalized growth", "setting": "[24]", "value": 1.01},
      {"measurement": "normalized growth", "setting": "[25]", "value": 1.03},
      {"measurement": "normalized growth", "setting": "[26]", "value": 0.996},
      {"measurement": "normalized growth", "setting": "[27]", "value": 1.02},
      {"measurement": "normalized growth", "setting": "[28]", "value": 1},
      {"measurement": "normalized growth", "setting": "[29]", "value": 1.01}
    ]},
    {"smiles": "Cc1c(Br)sc2ccc(Cl)cc12", "values": [
      {"measurement": "normalized growth", "setting": "[1]", "value": 0.987},
      {"measurement": "normalized growth", "setting": "[2]", "value": 0.936},
      {"measurement": "normalized growth", "setting": "[4]", "value": 0.96},
      {"measurement": "normalized growth", "setting": "S. cerevisiae deletion strains, locus YDL134C, strain PPH21, hits give low values", "value": "0.849 (active)"},
      {"measurement": "normalized growth", "setting": "[5]", "value": 1.03},
      {"measurement": "normalized growth", "setting": "[6]", "value": 0.909},
      {"measurement": "normalized growth", "setting": "[7]", "value": 0.952},
      {"measurement": "normalized growth", "setting": "[8]", "value": "0.294 (active)"},
      {"measurement": "normalized growth", "setting": "[9]", "value": 0.963},
      {"measurement": "normalized growth", "setting": "[11]", "value": 1.05},
      {"measurement": "normalized growth", "setting": "[12]", "value": 0.955},
      {"measurement": "normalized growth", "setting": "[13]", "value": 0.959},
      {"measurement": "normalized growth", "setting": "[14]", "value": "0.733 (active)"},
      {"measurement": "normalized growth", "setting": "[15]", "value": 0.952},
      {"measurement": "normalized growth", "setting": "[16]", "value": "0.708 (active)"},
      {"measurement": "normalized growth", "setting": "[17]", "value": "0.709 (active)"},
      {"measurement": "normalized growth", "setting": "[18]", "value": "0.864 (active)"},
      {"measurement": "normalized growth", "setting": "[19]", "value": 0.948},
      {"measurement": "normalized growth", "setting": "[20]", "value": 0.99},
      {"measurement": "normalized growth", "setting": "[22]", "value": 0.98},
      {"measurement": "normalized growth", "setting": "[23]", "value": "0.782 (active)"},
      {"measurement": "normalized growth", "setting": "[24]", "value": 0.976},
      {"measurement": "normalized growth", "setting": "[25]", "value": 0.926},
      {"measurement": "normalized growth", "setting": "[30]", "value": 0.891},
      {"measurement": "normalized growth", "setting": "[26]", "value": 1.04},
      {"measurement": "normalized growth", "setting": "[27]", "value": 0.939},
      {"measurement": "normalized growth", "setting": "[28]", "value": 0.953}
    ]},
    {"smiles": "NC(N)=[N+]1CCc2ccccc2C1", "values": [
      {"measurement": "normalized growth", "setting": "S. cerevisiae deletion strains, locus YAL040C, strain CLN3, hits give low values", "value": 0.966},
      {"measurement": "normalized growth", "setting": "S. cerevisiae deletion strains, locus YCL061C, strain MRC1 (second series), hits give low values", "value": 0.989},
      {"measurement": "normalized growth", "setting": "[5]", "value": 1},
      {"measurement": "normalized growth", "setting": "S. cerevisiae deletion strains, locus YDR363W, strain ESC2, hits give low values", "value": 0.904},
      {"measurement": "normalized growth", "setting": "S. cerevisiae deletion strains, locus YER002W, strain NOP16, hits give low values", "value": 0.982},
      {"measurement": "normalized growth", "setting": "[31]", "value": 0.962},
      {"measurement": "normalized growth", "setting": "[20]", "value": 0.988},
      {"measurement": "normalized growth", "setting": "[21]", "value": 1},
      {"measurement": "normalized growth", "setting": "S. cerevisiae deletion strains, locus YNL128W, strain TEP1, hits give low values", "value": 0.992},
      {"measurement": "normalized growth", "setting": "[22]", "value": 1},
      {"measurement": "normalized growth", "setting": "S. cerevisiae deletion strains, locus YNL175C, strain NOP13, hits give low values", "value": 0.991},
      {"measurement": "normalized growth", "setting": "S. cerevisiae deletion strains, locus YNL197C, strain WHI3, hits give low values", "value": 0.984},
      {"measurement": "normalized growth", "setting": "S. cerevisiae deletion strains, locus YNL224C, strain SQS1, hits give low values", "value": 1.01},
      {"measurement": "normalized growth", "setting": "[24]", "value": 0.972},
      {"measurement": "normalized growth", "setting": "S. cerevisiae deletion strains, locus YOR083W, strain WHI5 (second series), hits give low values", "value": 0.969},
      {"measurement": "normalized growth", "setting": "[26]", "value": 0.944}
    ]},
    {"smiles": "COc1cc(OC)nc(N)n1", "values": [
      {"measurement": "normalized growth", "setting": "[1]", "value": 1.02},
      {"measurement": "normalized growth", "setting": "[2]", "value": 0.958},
      {"measurement": "normalized growth", "setting": "[3]", "value": 1.03},
      {"measurement": "normalized growth", "setting": "[4]", "value": 1.04},
      {"measurement": "normalized growth", "setting": "[5]", "value": 1.03},
      {"measurement": "normalized growth", "setting": "[6]", "value": 1},
      {"measurement": "normalized growth", "setting": "[7]", "value": 1.03},
      {"measurement": "normalized growth", "setting": "[31]", "value": 0.979},
      {"measurement": "normalized growth", "setting": "[8]", "value": 1.06},
      {"measurement": "normalized growth", "setting": "[9]", "value": 0.974},
      {"measurement": "normalized growth", "setting": "[10]", "value": 1.02},
      {"measurement": "normalized growth", "setting": "[11]", "value": 1.06},
      {"measurement": "normalized growth", "setting": "[12]", "value": 1.01},
      {"measurement": "normalized growth", "setting": "[13]", "value": 0.992},
      {"measurement": "normalized growth", "setting": "[14]", "value": 0.946},
      {"measurement": "normalized growth", "setting": "[15]", "value": 0.991},
      {"measurement": "normalized growth", "setting": "[16]", "value": 0.949},
      {"measurement": "normalized growth", "setting": "[17]", "value": 0.96},
      {"measurement": "normalized growth", "setting": "[18]", "value": 0.986},
      {"measurement": "normalized growth", "setting": "[19]", "value": 0.98},
      {"measurement": "normalized growth", "setting": "[20]", "value": 1.02},
      {"measurement": "normalized growth", "setting": "[22]", "value": 1.02},
      {"measurement": "normalized growth", "setting": "[23]", "value": 0.99},
      {"measurement": "normalized growth", "setting": "[24]", "value": 0.988},
      {"measurement": "normalized growth", "setting": "[25]", "value": 0.999},
      {"measurement": "normalized growth", "setting": "[30]", "value": 1.01},
      {"measurement": "normalized growth", "setting": "[26]", "value": 1.02},
      {"measurement": "normalized growth", "setting": "[27]", "value": 1.02},
      {"measurement": "normalized growth", "setting": "[28]", "value": 1.06},
      {"measurement": "normalized growth", "setting": "[29]", "value": 0.985}
    ]}
  ]
}
